The values below come from the supplement of paper PMC10933113.

A number with no mark means an inactive call.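 Rule for the calls: active = curve rank above 3; inactive = curve rank 0.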

In this test the test system is KeratinoSens (HaCaT ARE-luciferase) cells. Briefly: Nrf2/ARE luciferase activation call in qHTS KeratinoSens assay (1 = active, 0 = inactive). (In general: In qHTS, concentration-response curves come from the screen itself.)
With `CC[n+]1ccccc1.O=S(=O)([O-])C(F)(F)F`, the “Nrf2/ARE luciferase activation call” value is “not active ARE inducer (skin sensitizer alert)”.
In the case of `CCOCCn1c(N2CCCN(C)CC2)nc2ccccc21.O=C(O)/C=C/C(=O)O.O=C(O)/C=C/C(=O)O` it was “not active ARE inducer (skin sensitizer alert)”; in that of `CCN(CC)C(=O)N1CCN(C)CC1.O=C(O)CC(O)(CC(=O)O)C(=O)O`, “not active ARE inducer (skin sensitizer alert)”; in that of `C[NH+](C)CCC(c1ccccc1)c1cccc[nH+]1.O=C([O-])/C=C\C(=O)[O-]` (stereo not given), “not active ARE inducer (skin sensitizer alert)”.
Take `CCn1cc[n+](C)c1.Cc1ccc(S(=O)(=O)[O-])cc1`: the “Nrf2/ARE luciferase activation call” value was “not active ARE inducer (skin sensitizer alert)”.
As for `Nc1c2c(nc3ccccc13)CCCC2O.O=C(O)/C=C\C(=O)O` (stereo not given), the entry is “not active ARE inducer (skin sensitizer alert)”; as for `CCN(CCCc1ccccc1)CCCc1ccccc1.O=C(O)CC(O)(CC(=O)O)C(=O)O`, “not active ARE inducer (skin sensitizer alert)”; as for `CN1Cc2c(N)cccc2C(c2ccccc2)C1.O=C(O)/C=C\C(=O)O` (stereo not given), “not active ARE inducer (skin sensitizer alert)”.
As for `CCN(CC)CCc1nc(-c2ccccc2)no1.O=C(O)CC(O)(CC(=O)O)C(=O)O`, the entry is “not active ARE inducer (skin sensitizer alert)”; as for `O=C(O)/C=C/C(=O)O.O=C1c2ccccc2C(=O)N1CCc1noc(-c2ccc(CN3CCCCCC3)s2)n1`, “not active ARE inducer (skin sensitizer alert)”; as for `O=C(O)/C=C/C(=O)O.OCCOCCN1CCN(C2=Nc3ccccc3Sc3ccccc32)CC1.OCCOCCN1CCN(C2=Nc3ccccc3Sc3ccccc32)CC1`, “not active ARE inducer (skin sensitizer alert)”.
As for `CN(C)CCOC(c1ccc(Cl)cc1)c1ccccn1.O=C(O)/C=C\C(=O)O` (stereo not given), the entry is “not active ARE inducer (skin sensitizer alert)”.
For the molecule `C[n+]1c2cc(N)ccc2cc2ccc(N)cc21.Nc1ccc2cc3ccc(N)cc3nc2c1.[Cl-]`, the “Nrf2/ARE luciferase activation call” value was “active ARE inducer (skin sensitizer alert)”.
As for `C[C@@H](CN(C)C)CN1c2ccccc2Sc2ccccc21.C[C@@H](CN(C)C)CN1c2ccccc2Sc2ccccc21.O=C(O)[C@@H](O)[C@@H](O)C(=O)O`, the entry is “not active ARE inducer (skin sensitizer alert)”; as for `Cc1ccc(S(=O)(=O)O)cc1.NC1CCN(c2nc3c(cc2F)c(=O)c(C(=O)O)cn3-c2ccc(F)cc2F)C1` (stereo not given), “not active ARE inducer (skin sensitizer alert)”; as for `Cn1c(=O)c2c(ncn2C)n(C)c1=O.O=C(O)CC(O)(CC(=O)O)C(=O)O`, “not active ARE inducer (skin sensitizer alert)”.
In the case of `COCCc1ccc(OCC(O)CNC(C)C)cc1.COCCc1ccc(OCC(O)CNC(C)C)cc1.O=C(O)[C@H](O)[C@@H](O)C(=O)O` (stereo not given) it was “not active ARE inducer (skin sensitizer alert)”.
In the case of `CNC[C@H](O)c1ccc(O)c(O)c1.O=C(O)[C@H](O)[C@@H](O)C(=O)O` it was “not active ARE inducer (skin sensitizer alert)”.
Take `Cc1ccsc1/C=C/C1=NCCCN1C.O=C(O)[C@@H](O)[C@@H](O)C(=O)O`: the “Nrf2/ARE luciferase activation call” value is “not active ARE inducer (skin sensitizer alert)”.
As to `CCCc1nc(C)c2c(=O)nc(-c3cc(S(=O)(=O)N4CCN(CC)CC4)ccc3OCC)[nH]n12.O=C(O)CC(O)(CC(=O)O)C(=O)O`, the “Nrf2/ARE luciferase activation call” value is “not active ARE inducer (skin sensitizer alert)”.
In the case of `CCCC[N+]1(C)CCCC1.O=S(=O)([O-])C(F)(F)F` it was “not active ARE inducer (skin sensitizer alert)”; in that of `O=C(O)/C=C\C(=O)O.O=C(O)/C=C\C(=O)O.c1cc(CN2CCCCC2)cc(OCCCNc2nc3ccccc3s2)c1`, “not active ARE inducer (skin sensitizer alert)”.
As for `NC[C@H](O)c1ccc(O)c(O)c1.O=C(O)C(O)C(O)C(=O)O.O=C(O)C(O)C(O)C(=O)O`, the entry is “not active ARE inducer (skin sensitizer alert)”.
In the case of `CCCCn1cc[n+](C)c1.O=S(=O)([O-])C(F)(F)F` it was “not active ARE inducer (skin sensitizer alert)”; in that of `CC(C)C[P+](C)(CC(C)C)CC(C)C.Cc1ccc(S(=O)(=O)[O-])cc1`, “not active ARE inducer (skin sensitizer alert)”.
Consider `CCOCC(O)COc1ccc(NC(=O)CC[S+](C)C)cc1.Cc1ccc(S(=O)(=O)[O-])cc1` (stereo not given), for which the “Nrf2/ARE luciferase activation call” value is “not active ARE inducer (skin sensitizer alert)”.
As for `CN(CCOc1ccc(CC2SC(=O)NC2=O)cc1)c1ccccn1.O=C(O)/C=C\C(=O)O` (stereo not given), the entry is “not active ARE inducer (skin sensitizer alert)”.
On to `CN(C)CC[C@@H](c1ccc(Br)cc1)c1ccccn1.O=C(O)/C=C\C(=O)O`, for which the “Nrf2/ARE luciferase activation call” value was “not active ARE inducer (skin sensitizer alert)”.
Regarding `C[NH+](C)CCC(c1ccc(Cl)cc1)c1ccccn1.O=C([O-])/C=C\C(=O)O` (stereo not given), the “Nrf2/ARE luciferase activation call” value was “not active ARE inducer (skin sensitizer alert)”.
In the case of `CC[N+]1(C)CCCC1.O=S(=O)([O-])C(F)(F)F`, the “Nrf2/ARE luciferase activation call” value is “not active ARE inducer (skin sensitizer alert)”.
In the case of `CN1CCC(=C2c3ccccc3Sc3ccccc32)CC1.O=C(O)/C=C\C(=O)O` it was “not active ARE inducer (skin sensitizer alert)”; in that of `CN1CCC[C@@H]1CCO[C@](C)(c1ccccc1)c1ccc(Cl)cc1.O=C(O)/C=C/C(=O)O`, “not active ARE inducer (skin sensitizer alert)”; in that of `CC(C)(C)NC[C@H](O)COc1nsnc1N1CCOCC1.O=C(O)/C=C\C(=O)O`, “not active ARE inducer (skin sensitizer alert)”.
With `Cc1cc(C)[nH]c(=O)n1.O=C(Nc1ccc([N+](=O)[O-])cc1)Nc1ccc([N+](=O)[O-])cc1`, the “Nrf2/ARE luciferase activation call” value is “not active ARE inducer (skin sensitizer alert)”.
In the case of `COc1cc(N)c(Cl)cc1C(=O)NC1CCN(Cc2ccccc2)CC1.O=C(O)/C=C\C(=O)O` it was “not active ARE inducer (skin sensitizer alert)”.
